PubChem BioAssay (NCI)
About 83,000 compounds went through this panel and 20% of them were active in at least one assay; those are over-represented in the sample as a whole.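 Single-concentration screen, 48 h exposure, 96-well plates. Endpoint: percent growth. Below 10 = active.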 A number with no mark means an inactive call. Calls of active or inactive are those of the source.

How the values were obtained:
Assay in all cases: NCI-60 one-dose screen, 48 h (100 = growth as untreated, 0 = no growth, -100 = all killed)
Conditions in all cases: 10 µM unless noted
T-47D breast = test system: T-47D breast
MDA-MB-435 melanoma = test system: MDA-MB-435 melanoma
SW-620 colon = test system: SW-620 colon
MCF7 breast = test system: MCF7 breast
HCT-116 colon = test system: HCT-116 colon
HCC-2998 colon = test system: HCC-2998 colon
KM12 colon = test system: KM12 colon
BT-549 breast = test system: BT-549 breast

| Compound | growth (T-47D breast) | growth (MDA-MB-435 melanoma) | growth (SW-620 colon) | growth (MCF7 breast) | growth (HCT-116 colon) | growth (HCC-2998 colon) | growth (KM12 colon) | growth (BT-549 breast) |
| --- | --- | --- | --- | --- | --- | --- | --- | --- |
| N#Cc1c(N)n(C2OC(CO)C(O)C2O)c2ncnc(N)c12 (configuration not stated) | -46.2% (active) | -58.4% (active) | -33.3% (active) | -21.1% (active) | 4.76% (active) | -35.2% (active) | -3.95% (active) |  |
| CC(C)OC(=O)c1ccc([N+](=O)[O-])cc1 | 108% | 125% |  | 117% |  | 113% | 113% | 113% |
| CCC(=O)NC(O)C(Cl)(Cl)C(C)Cl (configuration not stated) | 85.4% | 96.8% | 105% | 90.3% |  | 101% | 103% |  |
| Oc1ccc(-c2cnc(-c3ccccc3)[nH]2)c(O)c1 | 107% | 110% | 109% | 83.3% | 78.6% | 117% | 102% |  |
| Cc1nc([C@H]2CC[C@H]3[C@@H]4CCC5=CC(=O)CC[C@]5(C)[C@H]4CC[C@]23C)cs1 | 42% | 66.8% | 73.3% | 55.2% | 28.3% | 61.1% | 65.9% |  |
| C=C1NC(=O)C(C(C)CC)NC(=O)C2CSCC(NC(=O)CCC(=O)O)C(=O)NC(Cc3ccccc3)C(=O)NC(C)C(=O)NC(CC(C)CC)C(=O)NC(C(=O)NC(Cc3ccccc3)C(=O)N3CCCC3C(=O)N2)C(C)OC(=O)C(CO)NC(=O)C(C(O)COC)N(C)C(=O)C(C(C)C)NC(=O)C(CC(C)CC)NC1=O (configuration not stated) | 60.2% [6 µM] | -34.8% [6 µM] (active) |  | 16.9% [6 µM] | 6.69% [6 µM] (active) | 12.3% [6 µM] | 2.09% [6 µM] (active) | 7.87% [6 µM] (active) |
| CCc1ccc2c(c1)N(CCO)C1=C(C(=O)OC1)C2c1cccc(Cl)c1 (configuration not stated) | 52.1% | -57.3% (active) |  | 24.5% | 15.3% |  | 13.4% | 42.1% |
| Clc1ccc2c(c1)-n1cccc1C(c1ccc3ccccc3c1)=NC2 | 76.5% | 50.4% | 88% | 84.4% | 66.4% | 87.9% | 71.8% |  |
| CC(=O)Nc1nonc1-c1nc2ccccc2n1Cc1ccc(C(C)(C)C)cc1 | 72.9% | 86% |  | 58.9% | 66.9% |  | 69.3% | 93.2% |
| C=CCn1c(C)nc2cc(Nc3nc(Nc4ccc5nc(C)n(CC=C)c5c4)nc4ccccc34)ccc21 | 96% | 108% |  | 92.4% | 98.9% | 104% | 109% | 106% |
| Fc1cc(-c2nnc3sc(-c4ccc(Cl)cc4)nn23)c(Cl)cc1Cl | 87% |  | 96.5% | 86.7% | 94.6% | 106% | 95.6% | 106% |
| NS(=O)(=O)c1ccc(N2N=C(c3ccc(Br)cc3)CC2c2cn(-c3ccccc3)nc2-c2ccc(Cl)cc2)cc1 (configuration not stated) | 69.2% | 79.6% | 96.1% | 53.1% | 63% | 77.8% | 74.9% |  |
| CCCCn1c(-c2ccc(F)cc2)nc2cc(OC)c(OC)cc2c1=O | 89.1% | 101% | 98.3% | 88.2% | 67.3% | 103% | 95.8% |  |
| O=C(O)Cn1ccc2ccccc21 | 135% | 108% | 99.1% | 96.4% | 96.9% | 104% | 109% |  |
| CC(C)(C)CC(C)(C)NCc1cc(C(C)(C)C)cc(CNC(C)(C)CC(C)(C)C)c1O | 14.5% | 81.5% | 75.3% | 31.6% | 26.1% | 31.1% | 75% |  |
| O=C(C(=O)c1cccnc1)c1cccnc1 | 170% | 119% | 103% | 97.5% | 99.8% | 99.1% | 108% |  |
| O=[N+]([O-])c1cc(F)c2cccnc2c1O | 99.5% | 102% | 87.4% | 94.7% | 95.8% | 96.2% | 111% |  |
| Nc1cccc(S(=O)(=O)c2cccc(N)c2)c1 | 104% | 111% |  | 105% | 112% | 126% | 129% | 111% |

| Compound | growth (T-47D breast) | growth (MDA-MB-435 melanoma) | growth (SW-620 colon) | growth (MCF7 breast) | growth (HCT-116 colon) | growth (HCC-2998 colon) | growth (KM12 colon) | growth (BT-549 breast) |
| --- | --- | --- | --- | --- | --- | --- | --- | --- |
| COC(=O)c1cc2oc(/C=N/NC(=O)c3cc4oc(-c5cccc(C(F)(F)F)c5)cc4[nH]3)cc2n1Cc1ccccc1 | 94.4% | 99.6% | 106% | 88.8% | 67.6% | 90.5% | 88.3% |  |
| CCCCCCCCCCCCCC(=S)NCCCC[C@H](NC(=O)OCc1ccccc1)C(=O)Nc1ccccc1 | 43.5% | 51.4% |  | 42.4% | 25% |  | 25.9% | 107% |
| COc1cccc(OCC(O)CN2CCN(c3ccccc3)CC2)c1 (configuration not stated) | 100% | 121% | 112% | 108% | 112% | 106% | 112% |  |
| Cc1cc(O)ccc1C1=NN(c2ccc(S(N)(=O)=O)cc2)C(=O)CC1 | 45.8% | -21.1% (active) | 16.2% | 27.7% | 23.3% | 64% | 22.7% |  |
| N#Cc1ccc(NC(=O)Nc2nc3ccc(OC(F)(F)F)cc3s2)cc1 | -10.3% (active) | -25.6% (active) | 13.6% | 6.26% (active) | -3.77% (active) | -5.67% (active) | 10.5% |  |
| c1ccc(C(Nc2ccccn2)(c2ccccc2)c2ccccc2)cc1 | 72.7% | 96.5% |  | 62.4% | 65.7% | 82.6% | 71.9% | 99.2% |
| O=C(CCCCCCc1nc2ccc(Br)cc2[nH]1)NO | -32.3% (active) | -10.5% (active) |  | 1.84% (active) | -89.2% (active) | -51.7% (active) | -65.4% (active) | 16.4% |
| COc1cc(/C=C/c2ccc3c(Br)cc(Br)c(O)c3n2)ccc1O | 4.66% (active) | 32% | 18.3% | 10.2% | 1.68% (active) | 35% | 20.8% |  |
| CCOC(=O)NNc1cccc(Cl)c1 | 119% | 107% | 102% | 105% |  | 99.9% | 116% |  |
| COc1ccc(C2=Nn3c(nnc3-c3ccc(Cl)cc3N)SC2)cc1 | 88.1% | 91.4% | 108% | 89.8% | 105% | 120% | 110% |  |
| C#CC[C@@H]1C[C@]2(C)[C@H]3CC[C@@H]4[C@H]5C(C(=C)C)CC[C@]5(C(=O)NCCCCN)CC[C@@]4(C)[C@]3(C)CC[C@H]2C(C)(C)[C@H]1OC(C)=O (some centres not stated) |  | -92.2% (active) | -66.8% (active) | -71.6% (active) |  | -11.1% (active) | -66.8% (active) | 41.2% |
| Oc1c(-c2cc(C(F)(F)F)[nH]n2)cc(Cl)c(OCc2ccc(Cl)cc2)c1-c1ccc(Cl)c(C(F)(F)F)c1 |  | -16.9% (active) | 8.41% (active) | 2.3% (active) | -23.8% (active) | 12.7% | 1.97% (active) | -11.9% (active) |
| CC(=O)O[C@H]1[C@H](CC#CC#CC[C@@H]2C[C@]3(C)[C@H]4CC=C5[C@H]6[C@@H](C)[C@H](C)CC[C@]6(C(=O)NCCN(CCN)CCN)CC[C@@]5(C)[C@]4(C)CC[C@H]3C(C)(C)[C@H]2OC(C)=O)C[C@]2(C)[C@H]3CC=C4[C@H]5[C@@H](C)[C@H](C)CC[C@]5(C(=O)NCCN(CCN)CCN)CC[C@@]4(C)[C@]3(C)CC[C@H]2C1(C)C |  | 64.7% | 64% | -0.0516% (active) | 75.5% | 72.3% | 86.1% | 99.9% |
| O=C(NNC(=S)Nc1ccccc1)c1ccc(Nc2ncnc3c2cnn3-c2cccc(Br)c2)cc1 |  | 105% | 104% | 103% | 98.9% | 104% | 107% | 104% |
| Cc1[nH]n(C(=O)c2ccncc2)c(=O)c1N=Nc1ccc(O)c(C(=O)O)c1 | 132% | 126% |  | 109% | 75.3% | 117% | 104% |  |
| C#CC[C@@H]1C[C@]2(C)[C@H]3CC=C4[C@H]5CC(C)(C)CC[C@]5(C(=O)NCCCCN)CC[C@@]4(C)[C@]3(C)CC[C@H]2C(C)(C)[C@H]1OC(C)=O |  | -34.2% (active) | -23.9% (active) | 4.27% (active) | -31% (active) | 1.58% (active) | 6.43% (active) | 97.8% |
| CCCCCCCCCCCCCCCCOc1ccc(S(=O)(=O)N(C)C)cc1[N+](=O)[O-] |  | 107% | 113% | 95.8% | 98.2% | 122% | 112% | 97.4% |
